From PubChem BioAssay (NCATS)
Records with an inconclusive call do not appear. Entries that show only a call come without a potency. Calls of active or inactive are those of the source. Calls follow the shape of the dose curve; as a rule, active = well fitted inhibition curve with a large enough effect; inconclusive = small, poorly fitted or top-dose-only effect; inactive = flat fitted curve, though single readings scatter.

Test system: UISO
Assay: qHTS assay to identify novel small-molecules to repurpose for Merkel cell carcinoma treatment (AID 1296009); also: nearly all actives have a fitted effect of over 60% in size
Conditions: MCC and control cell lines, CellTiter-Glo viability, 72 h; series mostly up to 46 µM
Procedure, shortened: (§1)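 Dose-response viability screen; 72 hr exposure at 37 degree celsius; CellTiter-Glo added, 10 min room temperature, luminescence read; RLUs scaled between no-cell and DMSO wells.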
Potency is read from the fitted curve at half-maximal effect.

| SMILES | Potency |
| --- | --- |
| CCNC(=O)CCCC=CC[C@@H]1[C@H](C=CC(O)CCc2ccccc2)[C@@H](O)C[C@@H]1O (some centres undefined) | inactive |
| O=C(c1ccc(F)c(F)c1Nc1ccc(I)cc1F)N1CC(O)([C@H]2CCCCN2)C1 | inactive |
| C=C1c2cccc(O)c2C(O)=C2C(=O)[C@@]3(O)C(O)=C(C(N)=O)C(=O)[C@@H](N(C)C)[C@@H]3[C@@H](O)[C@H]12 | inactive |
| CCC(=O)OCC(=O)[C@@]1(OC(=O)CC)[C@@H](C)C[C@@H]2[C@H]3CCC4=CC(=O)C=C[C@]4(C)[C@@]3(F)[C@@H](O)C[C@@]21C | inactive |
| N#Cc1c(N(CC(=O)O)CC(=O)O)sc(C(=O)O)c1CC(=O)O | inactive |
| C[C@]12CC[C@@H]3c4ccc(O)cc4CC[C@H]3[C@H]1[C@@H](O)[C@@H](O)[C@H]2O | inactive |
| NC(N)=Nc1nc(CSCCC(N)=NS(N)(=O)=O)cs1 | inactive |
| O=C(O)CCNc1cc(N2CCc3ccccc3CC2)nc(-c2ccccn2)n1 | 14.8 µM (active) |
| CC(=O)NCCC(=O)N[C@@H](CCC(N)=O)C(=O)N[C@@H](CO)C(=O)N[C@@H](CCC(N)=O)C(=O)N[C@@H](CCC(N)=O)C(=O)N[C@H](C(=O)N[C@@H](Cc1ccccc1)C(=O)N[C@]1(C)CCCCCCC=CCCC[C@@](C)(C(=O)N[C@@H](CCC(N)=O)C(=O)N[C@@H](CC(N)=O)C(N)=O)NC(=O)[C@H](CC(C)C)NC(=O)[C@H](CC(C)C)NC(=O)[C@@H](CCCNC(=N)N)NC(=O)[C@H](Cc2c[nH]c3ccccc23)NC(=O)[C@H](CC(C)C)NC(=O)[C@H](CC(N)=O)NC1=O)[C@H](C)O | inactive |
| CN(C)c1ccc(-c2nc3ncc(Cl)c(N4CCN(CC(=O)Nc5nccs5)CC4)c3[nH]2)cc1 | inactive |
| OC(c1cc(C(F)(F)F)nc2c(C(F)(F)F)cccc12)C1CCCCN1 (centres undefined) | inactive |
| CNc1nc(-c2ccc3c(N)n[nH]c3c2)cc(N2C[C@@H](C(=O)NC3CCCCC3)CC[C@@H]2C)n1 | inactive |
| COc1ccnc(CS(=O)c2nc3ccc(OC(F)F)cc3[nH]2)c1OC (centres undefined) | inactive |
| CCCC1OC2C[C@@H]3[C@H]4CCC5=CC(=O)C=C[C@]5(C)[C@H]4C(O)C[C@]3(C)[C@]2(C(=O)CO)O1 (some centres undefined) | inactive |
| Nc1[nH]nc2nnc(-c3c(-c4ccccc4)nn4ccccc34)cc12 | inactive |
| FC(F)(F)c1ccc(C=Cc2nc(COc3ccc(CCCCn4ccnn4)cc3)co2)cc1 | 0.0264 µM (active) |
| CNC(=O)c1ccc2c(C(=Nc3cccc(CN(C)C)c3)c3ccccc3)c(O)[nH]c2c1 | inactive |
| O=C(CC12CC3CC(CC(C3)C1)C2)Nc1cccc2nc(NCCNCCO)ccc12 | inactive |
| CCCCCCCCCCCCCCCC(=O)O[C@H]1[C@@H](O)[C@@H](O)[C@@H]([C@H](NC(=O)[C@@H]2C[C@@H](CCC)CN2C)[C@H](C)Cl)O[C@@H]1SC | inactive |
| COc1cc([C@H]2Oc3cc([C@H]4Oc5cc(O)cc(O)c5C(=O)[C@H]4O)ccc3O[C@H]2CO)ccc1O | inactive |
| O=C1NC(=O)C(=Cc2ccc(-c3ccc(F)cc3O)o2)S1 | inactive |
| N=C1SC(=Cc2ccc(-c3ccc4c(c3)C(=O)NC4=O)o2)C(=O)N1c1ccc(Br)cc1 | inactive |
| CN[C@@H]1[C@@H](O)[C@@H](O[C@@H]2[C@@H](O)[C@H](O[C@H]3O[C@H](CN)[C@@H](O)[C@H](O)[C@@H]3O)[C@@H](N)C[C@@H]2NC(=O)[C@@H](O)CN)OC[C@]1(C)O | inactive |
| CC1C(=O)OC2C(O)C34C5CC(C(C)(C)C)C36C(OC(=O)C6O)OC4(C(=O)O5)C12O (centres undefined) | inactive |
| CN(C(Cc1ccc(OS(=O)(=O)c2cccc3cnccc23)cc1)C(=O)N1CCN(c2ccccc2)CC1)S(=O)(=O)c1cccc2cnccc12 (centres undefined) | 7.43 µM (active) |
| C[C@@H](O)[C@H]1C(=O)N2C(C(=O)OCOC(=O)C(C)(C)C)=C(SC3CN(C4=NCCS4)C3)[C@H](C)[C@H]12 | inactive |
| CCC(=O)NCC[C@@H]1CCc2ccc3c(c21)CCO3 | inactive |
| CN(C)N=Nc1nc[nH]c1C(N)=O | inactive |

Test system: WaGa
Assay: as above
Conditions: MCC and control cell lines, CellTiter-Glo viability, 72 h; series mostly up to 46 µM
Procedure, shortened: as §1

| SMILES | Potency |
| --- | --- |
| CCNC(=O)CCCC=CC[C@@H]1[C@H](C=CC(O)CCc2ccccc2)[C@@H](O)C[C@@H]1O (some centres undefined) | inactive |
| O=C(c1ccc(F)c(F)c1Nc1ccc(I)cc1F)N1CC(O)([C@H]2CCCCN2)C1 | inactive |
| C=C1c2cccc(O)c2C(O)=C2C(=O)[C@@]3(O)C(O)=C(C(N)=O)C(=O)[C@@H](N(C)C)[C@@H]3[C@@H](O)[C@H]12 | inactive |
| CCC(=O)OCC(=O)[C@@]1(OC(=O)CC)[C@@H](C)C[C@@H]2[C@H]3CCC4=CC(=O)C=C[C@]4(C)[C@@]3(F)[C@@H](O)C[C@@]21C | inactive |
| N#Cc1c(N(CC(=O)O)CC(=O)O)sc(C(=O)O)c1CC(=O)O | inactive |
| CO[C@H]1O[C@@H]2O[C@@]3(C)CC[C@@H]4[C@@H](C)CC[C@@H]([C@H]1C)[C@@]24OO3 | 20.9 µM (active) |
| C[C@]12CC[C@@H]3c4ccc(O)cc4CC[C@H]3[C@H]1[C@@H](O)[C@@H](O)[C@H]2O | inactive |
| CC(=O)NCCC(=O)N[C@@H](CCC(N)=O)C(=O)N[C@@H](CO)C(=O)N[C@@H](CCC(N)=O)C(=O)N[C@@H](CCC(N)=O)C(=O)N[C@H](C(=O)N[C@@H](Cc1ccccc1)C(=O)N[C@]1(C)CCCCCCC=CCCC[C@@](C)(C(=O)N[C@@H](CCC(N)=O)C(=O)N[C@@H](CC(N)=O)C(N)=O)NC(=O)[C@H](CC(C)C)NC(=O)[C@H](CC(C)C)NC(=O)[C@@H](CCCNC(=N)N)NC(=O)[C@H](Cc2c[nH]c3ccccc23)NC(=O)[C@H](CC(C)C)NC(=O)[C@H](CC(N)=O)NC1=O)[C@H](C)O | inactive |
| COc1cc2ncnc(Nc3cc(Br)c(O)c(Br)c3)c2cc1OC | inactive |
| CN(C)c1ccc(-c2nc3ncc(Cl)c(N4CCN(CC(=O)Nc5nccs5)CC4)c3[nH]2)cc1 | inactive |
| OC(c1cc(C(F)(F)F)nc2c(C(F)(F)F)cccc12)C1CCCCN1 (centres undefined) | inactive |
| CNc1nc(-c2ccc3c(N)n[nH]c3c2)cc(N2C[C@@H](C(=O)NC3CCCCC3)CC[C@@H]2C)n1 | inactive |
| COc1ccnc(CS(=O)c2nc3ccc(OC(F)F)cc3[nH]2)c1OC (centres undefined) | inactive |
| CCCC1OC2C[C@@H]3[C@H]4CCC5=CC(=O)C=C[C@]5(C)[C@H]4C(O)C[C@]3(C)[C@]2(C(=O)CO)O1 (some centres undefined) | inactive |
| Nc1[nH]nc2nnc(-c3c(-c4ccccc4)nn4ccccc34)cc12 | 1.05 µM (active) |
| FC(F)(F)c1ccc(C=Cc2nc(COc3ccc(CCCCn4ccnn4)cc3)co2)cc1 | 0.0047 µM (active) |
| CNC(=O)c1ccc2c(C(=Nc3cccc(CN(C)C)c3)c3ccccc3)c(O)[nH]c2c1 | inactive |
| O=C(CC12CC3CC(CC(C3)C1)C2)Nc1cccc2nc(NCCNCCO)ccc12 | inactive |
| CCCCCCCCCCCCCCCC(=O)O[C@H]1[C@@H](O)[C@@H](O)[C@@H]([C@H](NC(=O)[C@@H]2C[C@@H](CCC)CN2C)[C@H](C)Cl)O[C@@H]1SC | inactive |
| COc1cc([C@H]2Oc3cc([C@H]4Oc5cc(O)cc(O)c5C(=O)[C@H]4O)ccc3O[C@H]2CO)ccc1O | inactive |
| N=C1SC(=Cc2ccc(-c3ccc4c(c3)C(=O)NC4=O)o2)C(=O)N1c1ccc(Br)cc1 | inactive |
| CC(=O)O[C@]1(C(C)=O)CC[C@H]2[C@@H]3C=C(Cl)C4=CC(=O)[C@@H]5C[C@H]5[C@]4(C)[C@@H]3CC[C@@]21C | inactive |
| CN[C@@H]1[C@@H](O)[C@@H](O[C@@H]2[C@@H](O)[C@H](O[C@H]3O[C@H](CN)[C@@H](O)[C@H](O)[C@@H]3O)[C@@H](N)C[C@@H]2NC(=O)[C@@H](O)CN)OC[C@]1(C)O | inactive |
| CCN1CCC(n2cc(CNc3cc(Cl)c4ncc(C#N)c(Nc5ccc(F)c(Cl)c5)c4c3)nn2)CC1 | inactive |
| C[C@@H](O)[C@H]1C(=O)N2C(C(=O)OCOC(=O)C(C)(C)C)=C(SC3CN(C4=NCCS4)C3)[C@H](C)[C@H]12 | inactive |
| CCC(=O)NCC[C@@H]1CCc2ccc3c(c21)CCO3 | inactive |
